# Laboratory results taken from article PMC7862700, “An all-to-all approach to the identification of sequence-specific readers for epigenetic DNA modifications on cytosine”.
# How the values were obtained:
# Assay in all cases: DAPPL (digital affinity profiling via proximity ligation, sequencing); 10 mM Tris-HCl pH 7.5, 50 mM NaCl, 1 mM DTT, 4% glycerol, room temperature, 30 min; GST-TFs on glutathione beads, 16-mer random dsDNA library, 0.1% formaldehyde crosslink after washing; high values mean tight binding
# FEV = target: T1, FEV (Homo sapiens, UniProt Q99581 1-238); details: protein: recombinant; tags: N-terminal GST; dsDNA, one strand shown
# T1 sequence: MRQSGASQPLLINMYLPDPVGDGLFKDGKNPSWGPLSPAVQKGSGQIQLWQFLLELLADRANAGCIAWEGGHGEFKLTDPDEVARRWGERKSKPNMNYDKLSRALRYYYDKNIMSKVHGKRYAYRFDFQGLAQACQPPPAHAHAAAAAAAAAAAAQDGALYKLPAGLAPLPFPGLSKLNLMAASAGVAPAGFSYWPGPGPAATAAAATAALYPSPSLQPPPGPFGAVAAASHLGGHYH
# Method in brief: (§1)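 Human transcription factors were made in yeast as GST fusions, captured on glutathione beads and barcoded with DNA. With a tag-only sample included, the pool was incubated with 200 nmole of a random double-stranded 16-mer DNA library in Tris/NaCl/DTT/glycerol buffer at room temperature for 30 min, then crosslinked with 0.1% formaldehyde after washing, ligated by proximity, amplified and sequenced. For binding signal, each hexamer's read frequency for a factor is divided by its frequency for the tag-only sample.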
# ETV5 = ETV5 (Homo sapiens, UniProt P41161 1-510); details: protein: recombinant; tags: N-terminal GST; dsDNA, one strand shown
# Method in brief: as §1
# HSF1 = HSF1 (Homo sapiens, UniProt Q00613 1-529); details: protein: recombinant; tags: N-terminal GST; chain copies: 3; dsDNA, one strand shown
# Method in brief: as §1
# SPIC = target: T2, SPIC (Homo sapiens, UniProt Q8N5J4 1-248); details: protein: recombinant; tags: N-terminal GST; dsDNA, one strand shown
# T2 sequence: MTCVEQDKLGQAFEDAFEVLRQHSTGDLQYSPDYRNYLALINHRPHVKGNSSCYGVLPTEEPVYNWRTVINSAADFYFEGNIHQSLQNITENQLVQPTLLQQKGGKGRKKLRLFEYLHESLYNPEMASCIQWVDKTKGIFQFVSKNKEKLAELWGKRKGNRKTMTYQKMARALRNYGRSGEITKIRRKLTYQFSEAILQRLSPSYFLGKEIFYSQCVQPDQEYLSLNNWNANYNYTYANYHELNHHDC
# Method in brief: as §1
# ELF4 = ELF4 (Homo sapiens, UniProt Q99607 1-663); details: protein: recombinant; tags: N-terminal GST; dsDNA, one strand shown
# Method in brief: as §1
# ELK4 = target: T3, ELK4 (Homo sapiens, UniProt P28324-2 1-405); details: protein: recombinant; tags: N-terminal GST; dsDNA, one strand shown
# T3 sequence: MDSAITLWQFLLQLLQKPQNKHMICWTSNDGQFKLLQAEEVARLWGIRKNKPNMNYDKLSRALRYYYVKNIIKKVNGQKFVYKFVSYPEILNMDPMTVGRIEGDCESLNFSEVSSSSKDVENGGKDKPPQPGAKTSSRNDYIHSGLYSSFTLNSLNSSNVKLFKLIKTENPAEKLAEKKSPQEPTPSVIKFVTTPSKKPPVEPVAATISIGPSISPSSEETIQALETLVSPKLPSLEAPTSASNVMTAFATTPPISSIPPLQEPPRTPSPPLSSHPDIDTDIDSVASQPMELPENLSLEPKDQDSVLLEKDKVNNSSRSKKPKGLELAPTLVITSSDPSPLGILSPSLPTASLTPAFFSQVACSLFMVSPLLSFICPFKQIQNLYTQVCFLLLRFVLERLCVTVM
# Method in brief: as §1
# ETV2 = target: T4, ETV2 (Homo sapiens, UniProt O00321 1-342); details: protein: recombinant; tags: N-terminal GST; dsDNA, one strand shown
# T4 sequence: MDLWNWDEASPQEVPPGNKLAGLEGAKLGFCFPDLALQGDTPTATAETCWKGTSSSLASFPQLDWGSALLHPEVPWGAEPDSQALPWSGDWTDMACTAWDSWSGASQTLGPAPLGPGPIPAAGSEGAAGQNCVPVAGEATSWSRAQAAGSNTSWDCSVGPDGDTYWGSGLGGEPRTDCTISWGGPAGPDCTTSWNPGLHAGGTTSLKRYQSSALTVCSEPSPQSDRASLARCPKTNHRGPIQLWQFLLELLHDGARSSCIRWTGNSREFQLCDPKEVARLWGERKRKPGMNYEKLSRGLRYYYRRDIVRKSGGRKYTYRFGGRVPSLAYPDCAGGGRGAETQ
# Method in brief: as §1
# ELF3 = target: T5, ELF3 (Homo sapiens, UniProt P78545 1-371); details: protein: recombinant; tags: N-terminal GST; dsDNA, one strand shown
# T5 sequence: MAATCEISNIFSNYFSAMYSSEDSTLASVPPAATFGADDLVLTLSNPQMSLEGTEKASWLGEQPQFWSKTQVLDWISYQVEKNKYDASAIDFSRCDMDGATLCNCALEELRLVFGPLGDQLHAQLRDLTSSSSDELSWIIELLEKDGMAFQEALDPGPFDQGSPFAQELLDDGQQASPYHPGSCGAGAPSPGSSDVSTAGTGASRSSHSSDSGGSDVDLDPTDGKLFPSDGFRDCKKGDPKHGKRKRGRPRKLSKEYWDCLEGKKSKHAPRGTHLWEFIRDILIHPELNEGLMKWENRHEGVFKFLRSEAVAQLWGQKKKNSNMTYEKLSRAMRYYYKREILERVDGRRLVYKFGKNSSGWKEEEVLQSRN
# Method in brief: as §1
# CRX = CRX (Homo sapiens, UniProt O43186 1-299); details: protein: recombinant; tags: N-terminal GST; dsDNA, one strand shown
# Method in brief: as §1
# ETV1 = ETV1 (Homo sapiens, UniProt P50549 1-477); details: protein: recombinant; tags: N-terminal GST; dsDNA, one strand shown
# Method in brief: as §1
# ERF = target: T6, ERF (Homo sapiens, UniProt P50548 1-548); details: protein: recombinant; tags: N-terminal GST; dsDNA, one strand shown
# T6 sequence: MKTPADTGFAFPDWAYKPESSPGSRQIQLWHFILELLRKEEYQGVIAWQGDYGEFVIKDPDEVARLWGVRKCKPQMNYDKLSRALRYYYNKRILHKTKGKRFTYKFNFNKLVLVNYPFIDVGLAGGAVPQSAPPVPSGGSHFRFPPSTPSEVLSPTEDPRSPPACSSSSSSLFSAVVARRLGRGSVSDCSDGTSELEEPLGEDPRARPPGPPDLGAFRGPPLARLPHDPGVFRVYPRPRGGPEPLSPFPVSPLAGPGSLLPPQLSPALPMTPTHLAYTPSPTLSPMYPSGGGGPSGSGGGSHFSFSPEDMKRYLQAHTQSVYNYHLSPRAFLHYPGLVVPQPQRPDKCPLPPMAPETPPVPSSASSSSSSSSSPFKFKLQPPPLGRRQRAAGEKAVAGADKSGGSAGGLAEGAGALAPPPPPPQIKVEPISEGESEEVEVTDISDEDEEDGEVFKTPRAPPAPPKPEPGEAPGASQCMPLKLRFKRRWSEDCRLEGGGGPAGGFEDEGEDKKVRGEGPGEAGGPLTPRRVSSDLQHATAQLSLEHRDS
# Method in brief: as §1
# ETV3L = target: T7, ETV3L (Homo sapiens, UniProt Q6ZN32 1-361); details: protein: recombinant; tags: N-terminal GST; dsDNA, one strand shown
# T7 sequence: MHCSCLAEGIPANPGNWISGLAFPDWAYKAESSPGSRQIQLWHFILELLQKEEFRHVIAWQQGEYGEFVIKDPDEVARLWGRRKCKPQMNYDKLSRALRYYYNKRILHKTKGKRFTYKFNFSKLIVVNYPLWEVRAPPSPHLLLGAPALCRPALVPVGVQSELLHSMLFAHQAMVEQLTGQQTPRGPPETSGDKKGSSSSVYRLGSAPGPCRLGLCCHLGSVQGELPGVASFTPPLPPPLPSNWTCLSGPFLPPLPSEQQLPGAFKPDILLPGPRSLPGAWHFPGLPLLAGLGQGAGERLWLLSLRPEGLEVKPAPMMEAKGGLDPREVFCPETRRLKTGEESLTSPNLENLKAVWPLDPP
# Method in brief: as §1
# ETS2 = target: T8, ETS2 (Homo sapiens, UniProt P15036 1-469); details: protein: recombinant; tags: N-terminal GST; dsDNA, one strand shown
# T8 sequence: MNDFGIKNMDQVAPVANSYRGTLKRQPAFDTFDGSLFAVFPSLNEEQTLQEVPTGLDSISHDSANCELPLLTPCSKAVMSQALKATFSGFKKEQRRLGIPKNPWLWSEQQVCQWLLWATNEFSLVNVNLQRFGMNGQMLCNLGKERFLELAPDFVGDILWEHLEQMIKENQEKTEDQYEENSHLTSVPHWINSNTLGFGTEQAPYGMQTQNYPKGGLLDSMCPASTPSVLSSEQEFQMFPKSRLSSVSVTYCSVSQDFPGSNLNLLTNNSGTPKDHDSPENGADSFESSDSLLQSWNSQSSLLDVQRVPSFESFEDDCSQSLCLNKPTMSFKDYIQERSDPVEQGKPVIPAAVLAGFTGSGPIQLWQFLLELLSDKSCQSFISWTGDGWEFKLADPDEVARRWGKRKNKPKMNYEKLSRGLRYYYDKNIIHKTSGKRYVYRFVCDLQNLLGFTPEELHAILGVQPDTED
# Method in brief: as §1
# SPDEF = target: T9, SPDEF (Homo sapiens, UniProt O95238 1-335); details: protein: recombinant; tags: N-terminal GST; dsDNA, one strand shown
# T9 sequence: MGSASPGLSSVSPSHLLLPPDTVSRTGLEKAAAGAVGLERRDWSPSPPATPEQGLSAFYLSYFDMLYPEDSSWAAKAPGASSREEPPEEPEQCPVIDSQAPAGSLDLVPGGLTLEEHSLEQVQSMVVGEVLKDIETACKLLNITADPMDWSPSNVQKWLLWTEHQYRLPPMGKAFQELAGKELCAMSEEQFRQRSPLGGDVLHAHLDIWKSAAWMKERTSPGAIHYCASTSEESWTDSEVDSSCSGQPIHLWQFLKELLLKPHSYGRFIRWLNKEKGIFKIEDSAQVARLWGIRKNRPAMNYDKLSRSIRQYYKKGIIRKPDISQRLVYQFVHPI
# Method in brief: as §1
# ETV7 = target: T10, ETV7 (Homo sapiens, UniProt Q9Y603 1-341); details: protein: recombinant; tags: N-terminal GST; dsDNA, one strand shown
# T10 sequence: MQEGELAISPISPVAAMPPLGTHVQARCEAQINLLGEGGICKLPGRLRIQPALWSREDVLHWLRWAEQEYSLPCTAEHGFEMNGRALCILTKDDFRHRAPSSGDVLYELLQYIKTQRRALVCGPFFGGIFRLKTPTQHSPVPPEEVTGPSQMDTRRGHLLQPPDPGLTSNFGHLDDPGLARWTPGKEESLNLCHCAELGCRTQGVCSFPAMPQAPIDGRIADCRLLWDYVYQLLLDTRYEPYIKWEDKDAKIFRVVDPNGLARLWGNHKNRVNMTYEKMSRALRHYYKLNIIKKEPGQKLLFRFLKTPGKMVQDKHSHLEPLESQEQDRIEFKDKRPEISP
# Method in brief: as §1
# ELF5 = target: T11, ELF5 (Homo sapiens, UniProt Q9UKW6-2 1-255); details: protein: recombinant; tags: N-terminal GST; dsDNA, one strand shown
# T11 sequence: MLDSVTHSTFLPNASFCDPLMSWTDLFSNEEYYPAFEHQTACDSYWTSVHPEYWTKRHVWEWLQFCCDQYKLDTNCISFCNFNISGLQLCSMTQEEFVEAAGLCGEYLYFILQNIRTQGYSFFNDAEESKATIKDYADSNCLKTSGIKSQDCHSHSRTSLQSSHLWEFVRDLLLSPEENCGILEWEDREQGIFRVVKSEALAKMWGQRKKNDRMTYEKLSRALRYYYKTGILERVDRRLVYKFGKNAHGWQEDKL
# Method in brief: as §1
# ETV3 = target: T12, ETV3 (Homo sapiens, UniProt P41162-2 1-143); details: protein: recombinant; tags: N-terminal GST; dsDNA, one strand shown
# T12 sequence: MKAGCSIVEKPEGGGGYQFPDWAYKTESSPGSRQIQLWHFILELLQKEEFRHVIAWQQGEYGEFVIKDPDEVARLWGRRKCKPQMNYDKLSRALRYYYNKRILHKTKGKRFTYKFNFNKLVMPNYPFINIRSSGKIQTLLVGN
# Method in brief: as §1
# ETV6 = ETV6 (Homo sapiens, UniProt P41212 1-452); details: protein: recombinant; tags: N-terminal GST; dsDNA, one strand shown
# Method in brief: as §1
# Sequence of ETV6 (P41212 whole entry): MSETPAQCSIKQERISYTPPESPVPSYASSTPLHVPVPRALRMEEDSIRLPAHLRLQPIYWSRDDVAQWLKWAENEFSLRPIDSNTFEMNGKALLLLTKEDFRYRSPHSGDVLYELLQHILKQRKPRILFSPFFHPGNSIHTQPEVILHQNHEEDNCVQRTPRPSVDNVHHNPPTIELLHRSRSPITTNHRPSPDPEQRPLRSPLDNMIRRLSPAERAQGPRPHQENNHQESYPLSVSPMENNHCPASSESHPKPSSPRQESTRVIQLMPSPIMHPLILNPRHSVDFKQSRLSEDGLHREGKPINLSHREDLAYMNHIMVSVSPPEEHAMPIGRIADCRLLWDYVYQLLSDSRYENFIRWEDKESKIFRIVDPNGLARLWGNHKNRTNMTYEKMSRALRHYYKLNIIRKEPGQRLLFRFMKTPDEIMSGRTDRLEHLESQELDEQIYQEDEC
# Sequence of CRX (O43186 whole entry): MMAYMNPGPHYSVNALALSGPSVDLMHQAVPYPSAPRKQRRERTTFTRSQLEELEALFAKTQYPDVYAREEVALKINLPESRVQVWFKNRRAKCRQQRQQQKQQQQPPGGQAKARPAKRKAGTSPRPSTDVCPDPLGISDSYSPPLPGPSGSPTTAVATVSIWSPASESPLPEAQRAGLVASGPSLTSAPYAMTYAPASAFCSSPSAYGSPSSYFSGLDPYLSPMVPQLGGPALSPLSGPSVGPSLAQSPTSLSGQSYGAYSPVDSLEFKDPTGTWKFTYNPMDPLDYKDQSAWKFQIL
# Sequence of HSF1 (Q00613 whole entry): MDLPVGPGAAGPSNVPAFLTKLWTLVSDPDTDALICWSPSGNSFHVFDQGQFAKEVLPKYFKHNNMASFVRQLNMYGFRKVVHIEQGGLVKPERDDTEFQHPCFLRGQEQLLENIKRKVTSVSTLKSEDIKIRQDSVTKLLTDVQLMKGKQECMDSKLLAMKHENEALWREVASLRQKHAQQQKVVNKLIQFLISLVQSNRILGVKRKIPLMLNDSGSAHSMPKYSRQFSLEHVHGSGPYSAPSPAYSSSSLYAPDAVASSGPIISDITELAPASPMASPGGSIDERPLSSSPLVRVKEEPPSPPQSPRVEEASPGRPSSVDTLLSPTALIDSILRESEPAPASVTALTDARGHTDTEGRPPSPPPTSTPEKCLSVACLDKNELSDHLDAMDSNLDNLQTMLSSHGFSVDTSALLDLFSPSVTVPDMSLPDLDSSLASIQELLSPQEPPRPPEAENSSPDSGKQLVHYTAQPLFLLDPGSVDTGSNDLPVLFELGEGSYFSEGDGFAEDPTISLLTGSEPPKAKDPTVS
# Sequence of ELF4 (Q99607 whole entry): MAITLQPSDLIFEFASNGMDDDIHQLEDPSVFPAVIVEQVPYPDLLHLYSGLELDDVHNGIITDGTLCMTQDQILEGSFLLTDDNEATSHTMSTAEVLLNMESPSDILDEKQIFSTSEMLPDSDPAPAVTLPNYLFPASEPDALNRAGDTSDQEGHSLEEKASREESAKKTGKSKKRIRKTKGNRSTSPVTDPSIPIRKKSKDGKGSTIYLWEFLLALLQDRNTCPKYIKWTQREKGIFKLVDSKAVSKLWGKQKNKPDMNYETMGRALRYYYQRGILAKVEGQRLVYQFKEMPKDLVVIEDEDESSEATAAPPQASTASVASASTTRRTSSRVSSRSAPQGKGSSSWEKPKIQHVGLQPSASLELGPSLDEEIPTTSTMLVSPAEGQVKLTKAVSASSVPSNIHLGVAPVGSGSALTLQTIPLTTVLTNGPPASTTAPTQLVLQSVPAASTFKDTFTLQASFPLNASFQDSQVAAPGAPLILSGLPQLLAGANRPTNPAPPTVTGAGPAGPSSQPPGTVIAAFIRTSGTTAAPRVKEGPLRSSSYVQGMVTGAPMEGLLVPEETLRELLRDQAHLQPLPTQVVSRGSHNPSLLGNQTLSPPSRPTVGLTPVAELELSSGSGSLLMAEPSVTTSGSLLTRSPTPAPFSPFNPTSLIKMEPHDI
# Sequence of ETV1 (P50549 whole entry): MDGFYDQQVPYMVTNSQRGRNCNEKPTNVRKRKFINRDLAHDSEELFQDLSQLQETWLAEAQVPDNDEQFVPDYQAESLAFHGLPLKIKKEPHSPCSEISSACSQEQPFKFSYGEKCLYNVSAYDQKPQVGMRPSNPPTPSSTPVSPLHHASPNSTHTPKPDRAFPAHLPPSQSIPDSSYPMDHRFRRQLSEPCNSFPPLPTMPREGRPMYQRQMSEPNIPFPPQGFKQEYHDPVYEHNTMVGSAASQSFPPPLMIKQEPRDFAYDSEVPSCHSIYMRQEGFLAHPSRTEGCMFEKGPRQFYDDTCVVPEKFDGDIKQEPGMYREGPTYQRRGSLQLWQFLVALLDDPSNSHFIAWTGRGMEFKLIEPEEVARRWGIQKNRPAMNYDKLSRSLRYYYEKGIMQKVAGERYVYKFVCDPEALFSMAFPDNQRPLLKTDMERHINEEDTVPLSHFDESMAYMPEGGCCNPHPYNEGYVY
# Sequence of ETV5 (P41161 whole entry): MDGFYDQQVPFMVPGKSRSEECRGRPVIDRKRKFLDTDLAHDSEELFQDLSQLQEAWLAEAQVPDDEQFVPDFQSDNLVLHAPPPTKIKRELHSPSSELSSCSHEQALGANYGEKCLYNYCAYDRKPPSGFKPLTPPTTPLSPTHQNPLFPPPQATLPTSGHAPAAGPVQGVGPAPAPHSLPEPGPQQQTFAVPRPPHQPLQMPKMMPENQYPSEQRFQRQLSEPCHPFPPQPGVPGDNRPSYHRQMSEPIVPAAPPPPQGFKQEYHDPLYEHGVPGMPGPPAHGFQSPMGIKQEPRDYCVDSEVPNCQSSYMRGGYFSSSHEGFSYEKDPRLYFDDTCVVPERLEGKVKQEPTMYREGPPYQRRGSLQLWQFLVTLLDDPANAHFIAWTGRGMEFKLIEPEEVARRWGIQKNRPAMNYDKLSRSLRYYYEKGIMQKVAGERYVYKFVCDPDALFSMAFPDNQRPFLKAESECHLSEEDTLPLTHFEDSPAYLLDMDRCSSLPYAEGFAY
sequence,measurement,setting,value
TCACAC,binding signal,FEV,"1.35 fold enrichment (6-mer frequency, TF over GST control)"
same,binding signal,ETV5,"1.31 fold enrichment (6-mer frequency, TF over GST control)"
same,binding signal,HSF1,"1.06 fold enrichment (6-mer frequency, TF over GST control)"
same,binding signal,SPIC,"1.24 fold enrichment (6-mer frequency, TF over GST control)"
same,binding signal,ELF4,"1.36 fold enrichment (6-mer frequency, TF over GST control)"
same,binding signal,ELK4,"1.31 fold enrichment (6-mer frequency, TF over GST control)"
same,binding signal,ETV2,"1.29 fold enrichment (6-mer frequency, TF over GST control)"
same,binding signal,ELF3,"1.19 fold enrichment (6-mer frequency, TF over GST control)"
same,binding signal,CRX,"1.07 fold enrichment (6-mer frequency, TF over GST control)"
same,binding signal,ETV1,"1.33 fold enrichment (6-mer frequency, TF over GST control)"
same,binding signal,ERF,"1.26 fold enrichment (6-mer frequency, TF over GST control)"
same,binding signal,ETV3L,"1.32 fold enrichment (6-mer frequency, TF over GST control)"
same,binding signal,ETS2,"1.33 fold enrichment (6-mer frequency, TF over GST control)"
same,binding signal,SPDEF,"1.16 fold enrichment (6-mer frequency, TF over GST control)"
same,binding signal,ETV7,"1.27 fold enrichment (6-mer frequency, TF over GST control)"
same,binding signal,ELF5,"1.26 fold enrichment (6-mer frequency, TF over GST control)"
same,binding signal,ETV3,"1.27 fold enrichment (6-mer frequency, TF over GST control)"
same,binding signal,ETV6,"1.33 fold enrichment (6-mer frequency, TF over GST control)"
